A short description of assay [1]: small molecules captured by biotinylated probe aFSTL3 – biochemical, small-molecule microarray, fluorescence 635/667, stem cell growth factor project, primary screen (AID 1064).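 Further: measures binding of the biotinylated anti-FSTL3 antibody to printed compounds.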 Conditions: higher = more signal.
The nature of assay [2]: binders from COS7 lysate, DM2A8 probe, primary screen, torsin A project, cell lysate, small-molecule microarray, fluorescence 635/667 (AID 1065). Conditions: higher = more signal, COS7 lysate expressing mutant human TOR1A.
Assay [3] is described as follows: small molecules captured by biotinylated probe aFGF2 – biochemical, small-molecule microarray, fluorescence 635/667, stem cell growth factor project, primary screen (AID 1067).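 Further: measures binding of biotinylated aFGF2 protein to printed compounds on slides; z-score merges feature fluorescence and signal-to-noise across triplicate slides.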 Particulars: higher = more signal.
The nature of assay [4]: small molecules captured by biotinylated probe aFGF10 – biochemical, small-molecule microarray, fluorescence 635/667, stem cell growth factor project, primary screen (AID 1071).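 Further: score merges 667 nm spot intensity and signal to noise from triplicate slides.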 Conditions: higher = more signal.
Assay [5] deals with Neurogenic locus notch homolog protein 2 (Homo sapiens) (UniProt Q04721). The experiment in a line: small molecules binding Notch2 protein – biochemical, small-molecule microarray, 635 nm fluorescence, stem cell growth factors, primary screen (AID 1073). Particulars: higher = more signal.
In assay [6] the target is Pro-neuregulin-1, membrane-bound isoform (Homo sapiens) (UniProt Q02297). The experiment in a line: small molecules binding neuregulin-1 protein – biochemical, small-molecule microarray, fluorescence 635/667, psychiatric disease protein project, primary screen (AID 1075).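 Further: score combines 667 nm spot fluorescence with signal to noise.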 Conditions: NRG1 binding, 635 nm fluorescence, higher = more signal.
Sequence of Pro-neuregulin-1, membrane-bound isoform (Homo sapiens) (Q02297 whole entry, looked up, the tested form may be a part, canonical isoform): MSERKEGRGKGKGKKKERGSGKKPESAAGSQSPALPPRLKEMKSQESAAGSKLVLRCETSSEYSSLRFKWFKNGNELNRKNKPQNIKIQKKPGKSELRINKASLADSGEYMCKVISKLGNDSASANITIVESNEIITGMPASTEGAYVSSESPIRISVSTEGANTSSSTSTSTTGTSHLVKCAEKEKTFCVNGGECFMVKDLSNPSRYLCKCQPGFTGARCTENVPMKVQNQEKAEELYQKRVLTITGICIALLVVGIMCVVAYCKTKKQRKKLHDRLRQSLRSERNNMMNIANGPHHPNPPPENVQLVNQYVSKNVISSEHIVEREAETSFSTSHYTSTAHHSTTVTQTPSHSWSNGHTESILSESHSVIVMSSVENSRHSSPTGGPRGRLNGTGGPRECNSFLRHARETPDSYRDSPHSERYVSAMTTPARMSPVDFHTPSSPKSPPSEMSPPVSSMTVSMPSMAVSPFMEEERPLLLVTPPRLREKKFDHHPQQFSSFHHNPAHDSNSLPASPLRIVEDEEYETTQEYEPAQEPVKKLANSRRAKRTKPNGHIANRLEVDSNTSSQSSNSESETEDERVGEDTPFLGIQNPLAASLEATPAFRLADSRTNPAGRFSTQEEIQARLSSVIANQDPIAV
For assay [7], the system named is Neuregulin-1 EGF-like domain. Nature of the assay: small molecules binding NRG1 EGF domain – biochemical, small-molecule microarray, 635 nm fluorescence, primary screen (AID 1081).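 Further: binding of the protein to compounds printed on small-molecule microarray slides.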 Particulars: higher = more signal.
The nature of assay [8]: FRG1 expression reporter modulators in myotubes – cell-based, C2C12 myotubes, firefly/Renilla luciferase, luminescence, FRG1 inhibition for FSHD, primary screen (AID 1084). Conditions: FRG1 promoter luciferase, higher = more signal, called active from +8 up or from −8 down.
Assay [9] in a line: small molecules captured by biotinylated probe aFST – biochemical, small-molecule microarray, fluorescence 635/667, stem cell growth factor project, primary screen (AID 1086).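 Further: score merges 667 nm fluorescence with signal-to-noise of each printed compound spot.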 Conditions: higher = more signal.
The nature of assay [10]: binders of probe aHhip on microarray, primary screen, stem cell growth factor project, biochemical, small-molecule microarray, fluorescence 635/667 (AID 1087).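 Further: score merges spot fluorescence at 667nm with spot signal to noise ratio.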 Conditions: higher = more signal.
In assay [11] the test system is PRMT1 (protein arginine N-methyltransferase 1). Nature of the assay: small molecules binding arginine methyltransferase PRMT1 – biochemical, small-molecule microarray, 635 nm fluorescence, primary screen (AID 1088).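 Further: binding of Prmt1 protein to compounds spotted on small-molecule microarray slides.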 Conditions: higher = more signal.
Assay [12] can be described thus: growth effects on S. cerevisiae YJM789 – YJM789 clinical isolate, OD600, 24 h, basal, primary screen (AID 1089).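 Further: growth of clinical yeast isolate S. cerevisiae YJM 789 seeded 1000 cells per well; test concentration not given here.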 Particulars: higher = more signal, called active from +8 up or from −8 down.
The nature of assay [13]: S. pombe growth modifiers, basal conditions – strain 972, OD600, 24 h, no modulator, primary screen (AID 1090).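 Further: basal condition with compound alone and no growth modifier present; test concentration not given here.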 Particulars: S. pombe 972 growth, higher = more signal, called active from +8 up or from −8 down.
A short description of assay [14]: budding yeast growth modifiers under rapamycin – strain BY4716, OD600, 96 h, primary screen (AID 1091). Further: test concentration not given here. Particulars: S. cerevisiae BY4716 + rapamycin, higher = more signal, called active from +8 up or from −8 down.
Assay [15] deals with Torsin-1A-interacting protein 2 (Homo sapiens) (UniProt Q8NFQ8). Nature of the assay: small molecules binding lysate-expressed LULL1 – cell lysate, human LULL1 lysate, 635/667 nm fluorescence, primary screen (AID 1092).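 Further: probe is lysate of COS7 cells overexpressing human LULL1; score merges per-feature 667 nm fluorescence with signal-to-noise.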 Conditions: small-molecule microarray, hLULL1 lysate binding, 635 nm fluorescence; higher = more signal.
Sequence of Torsin-1A-interacting protein 2 (Homo sapiens) (Q8NFQ8 whole entry, looked up): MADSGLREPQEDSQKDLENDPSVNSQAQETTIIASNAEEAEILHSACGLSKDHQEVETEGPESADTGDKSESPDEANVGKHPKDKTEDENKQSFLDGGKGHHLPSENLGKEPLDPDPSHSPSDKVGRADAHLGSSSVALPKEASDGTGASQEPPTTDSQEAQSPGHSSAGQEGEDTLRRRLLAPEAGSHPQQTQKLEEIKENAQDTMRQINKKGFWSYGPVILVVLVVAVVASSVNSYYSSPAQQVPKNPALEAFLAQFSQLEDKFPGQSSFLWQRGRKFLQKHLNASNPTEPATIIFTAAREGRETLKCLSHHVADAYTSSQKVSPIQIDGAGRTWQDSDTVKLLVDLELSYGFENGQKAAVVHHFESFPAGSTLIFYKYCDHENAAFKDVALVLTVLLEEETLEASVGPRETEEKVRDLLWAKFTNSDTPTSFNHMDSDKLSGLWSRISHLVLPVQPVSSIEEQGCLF
Assay [16] can be described thus: optical density change of DRC41 E. coli – strain DRC41, OD650, 24 h, E. coli filamentation project, primary screen (AID 1093).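 Further: MC1000 strain lacking acrAB efflux and sulA so SOS filamentation is blocked; test concentration not given here.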 Conditions: E. coli DRC41 growth, higher = more signal, called active from +8 up or from −8 down.
The nature of assay [17]: probe aLefty2 binding to arrayed compounds – biochemical, biotinylated probe, 635/667 nm fluorescence, primary screen (AID 1094).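 Further: score merges spot fluorescence near 667 nm with spot signal-to-noise ratio.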 Conditions: small-molecule microarray, higher = more signal.
Assay [18] concerns Noggin (protein binding on small-molecule microarray). Nature of the assay: small molecules binding Noggin protein – biochemical, 635/667 nm fluorescence, primary screen (AID 1095).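 Further: score merges 667 nm feature fluorescence with signal to noise over triplicate slides.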 Particulars: 635 nm fluorescence, higher = more signal.
The target in assay [19] is Neurogenic locus notch homolog protein 3 (Homo sapiens) (UniProt Q9UM47). The experiment in a line: small molecules binding NOTCH3 protein – biochemical, 635/667 nm fluorescence, primary screen (AID 1096). Conditions: small-molecule microarray, 635 nm fluorescence, higher = more signal.
Sequence of Neurogenic locus notch homolog protein 3 (Homo sapiens) (Q9UM47 whole entry, looked up): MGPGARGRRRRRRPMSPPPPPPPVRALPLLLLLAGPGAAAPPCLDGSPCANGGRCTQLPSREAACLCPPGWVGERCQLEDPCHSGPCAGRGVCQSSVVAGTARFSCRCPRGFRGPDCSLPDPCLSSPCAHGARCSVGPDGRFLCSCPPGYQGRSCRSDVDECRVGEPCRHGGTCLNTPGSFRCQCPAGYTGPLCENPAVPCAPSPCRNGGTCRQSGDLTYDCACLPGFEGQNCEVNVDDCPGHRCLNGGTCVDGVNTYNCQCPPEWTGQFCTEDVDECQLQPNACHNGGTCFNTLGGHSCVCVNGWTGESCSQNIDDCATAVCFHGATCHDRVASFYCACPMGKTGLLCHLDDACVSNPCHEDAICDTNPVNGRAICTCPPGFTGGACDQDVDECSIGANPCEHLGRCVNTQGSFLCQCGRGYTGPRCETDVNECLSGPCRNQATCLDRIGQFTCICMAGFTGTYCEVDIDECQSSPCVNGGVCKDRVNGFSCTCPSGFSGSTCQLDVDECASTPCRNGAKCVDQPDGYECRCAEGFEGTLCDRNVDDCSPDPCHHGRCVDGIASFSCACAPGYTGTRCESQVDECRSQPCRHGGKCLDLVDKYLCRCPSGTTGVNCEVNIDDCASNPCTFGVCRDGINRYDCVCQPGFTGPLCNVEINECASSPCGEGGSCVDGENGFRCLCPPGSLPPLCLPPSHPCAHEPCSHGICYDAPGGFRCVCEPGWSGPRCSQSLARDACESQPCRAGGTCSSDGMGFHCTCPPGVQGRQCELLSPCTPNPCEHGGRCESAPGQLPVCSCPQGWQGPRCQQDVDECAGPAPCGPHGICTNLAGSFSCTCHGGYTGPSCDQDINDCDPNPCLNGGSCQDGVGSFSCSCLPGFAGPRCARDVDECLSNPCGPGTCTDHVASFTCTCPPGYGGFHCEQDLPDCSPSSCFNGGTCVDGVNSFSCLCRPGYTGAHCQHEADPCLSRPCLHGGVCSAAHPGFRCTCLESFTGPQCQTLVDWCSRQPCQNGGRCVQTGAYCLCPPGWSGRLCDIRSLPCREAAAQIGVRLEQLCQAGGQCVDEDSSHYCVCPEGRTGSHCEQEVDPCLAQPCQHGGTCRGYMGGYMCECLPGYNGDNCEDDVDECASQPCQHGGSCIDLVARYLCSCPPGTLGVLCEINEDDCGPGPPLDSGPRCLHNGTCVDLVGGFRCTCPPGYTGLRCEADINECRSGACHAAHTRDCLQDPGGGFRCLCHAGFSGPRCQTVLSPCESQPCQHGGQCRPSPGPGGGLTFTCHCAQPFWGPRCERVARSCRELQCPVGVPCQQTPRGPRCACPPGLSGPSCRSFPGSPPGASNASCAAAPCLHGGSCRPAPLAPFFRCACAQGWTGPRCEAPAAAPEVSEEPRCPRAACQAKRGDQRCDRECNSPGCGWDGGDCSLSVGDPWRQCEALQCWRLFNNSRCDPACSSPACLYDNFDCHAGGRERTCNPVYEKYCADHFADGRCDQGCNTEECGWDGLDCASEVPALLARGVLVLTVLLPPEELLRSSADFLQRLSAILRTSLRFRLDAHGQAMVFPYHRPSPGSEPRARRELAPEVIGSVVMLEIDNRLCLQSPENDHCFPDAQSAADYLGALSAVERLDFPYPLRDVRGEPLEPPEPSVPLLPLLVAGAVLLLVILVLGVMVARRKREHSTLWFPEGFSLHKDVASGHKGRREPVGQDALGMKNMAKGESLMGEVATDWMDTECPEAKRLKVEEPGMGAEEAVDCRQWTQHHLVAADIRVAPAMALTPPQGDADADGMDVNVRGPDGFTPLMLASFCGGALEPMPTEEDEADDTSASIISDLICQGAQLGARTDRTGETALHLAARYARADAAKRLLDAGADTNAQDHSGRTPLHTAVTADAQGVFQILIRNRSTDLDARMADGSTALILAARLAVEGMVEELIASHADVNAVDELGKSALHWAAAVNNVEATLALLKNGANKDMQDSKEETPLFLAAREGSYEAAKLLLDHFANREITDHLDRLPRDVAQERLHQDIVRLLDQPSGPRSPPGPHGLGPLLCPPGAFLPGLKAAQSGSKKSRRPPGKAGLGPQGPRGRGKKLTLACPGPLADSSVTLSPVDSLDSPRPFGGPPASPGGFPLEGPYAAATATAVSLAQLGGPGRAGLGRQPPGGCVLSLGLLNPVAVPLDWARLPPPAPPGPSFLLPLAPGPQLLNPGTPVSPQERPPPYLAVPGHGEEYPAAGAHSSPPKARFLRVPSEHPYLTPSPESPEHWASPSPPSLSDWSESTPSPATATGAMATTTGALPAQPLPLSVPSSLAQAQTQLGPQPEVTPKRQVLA
Assay [20] can be described thus: probe aEGFR binding to arrayed compounds – biochemical, biotinylated probe, 635/667 nm fluorescence, primary screen (AID 1097).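 Further: probe is a biotinylated anti-EGFR antibody binding compounds printed on slides; score combines fluorescence near 667 nm and signal to noise of each spot.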 Particulars: small-molecule microarray, higher = more signal.

We go through five compounds from PubChem BioAssay.

The source made the active and inactive calls.

Consider `C=C(CCCC)/C(=C/C[C@@H](OC(C)=O)c1ccccc1OCCO)c1cc(C(=O)OC)ccc1OC`, for which the composite z-score was 0.0248 in [1]; -0.0044 in [2]; -0.0996 in [3]; 0.187 in [4]; -0.659 in assay [5]; -0.0693 in assay [6]. In addition, the composite z-score in assay [7] is -0.0487; in assay [9], -0.38; in assay [10] it was -0.271; in assay [11], 0.252; in assay [15], 0.615; in assay [17], -0.12. Moreover, the composite z-score in [18] was 0.0643; in assay [19] it was -0.218; in [20], -0.185. Further, the z-score in [8] was 0.549 (inactive); in assay [12], 1.03 (inactive); in assay [13], 0.404 (inactive); in assay [14] it was -0.358 (inactive); in assay [16], 0.531 (inactive).
`C=CCN(Cc1ccccc1)C(=O)C(c1cccs1)N(C(=O)/C=C\C(=O)O)c1ccc(CCOCCO)cc1` (stereo not given): the composite z-score in assay [1] is 0.146; in assay [2], -0.182; in assay [3] it was -0.176; in [4], -0.865; in assay [5] it was -1.84; in [6] it was 0.718. Also, the composite z-score in [7] is 0.0305; in assay [9] it was -1.35; in assay [10] it was -0.134; in assay [11], -0.133; in [15], -0.288; in assay [17] it was -0.209. For the same compound, the composite z-score was -1.51 in assay [18], -1.36 in [19] and -0.32 in assay [20]. Besides, the z-score in assay [8] is 0.988 (inactive); in assay [12] it was -1.22 (inactive); in [13], 0.246 (inactive); in assay [14], -0.391 (inactive); in assay [16], 1.01 (inactive).
With `CO[C@H]1O[C@H](CO)[C@@H](OC(=O)Nc2ccc(Br)cc2)[C@@H]2OC(=O)[C@H](Cc3cccc(Br)c3)C/C=C/C[C@@H](Cc3cccc(Br)c3)C(=O)O[C@@H]12`, the composite z-score in assay [1] was -0.0675; in [2], -0.0034; in [3] it was -0.135; in [4], 0.0489; in assay [5] it was 0.0333; in [6], 0.72. Further, the composite z-score in assay [7] is 1.05; in assay [9] it was 0.388; in assay [10] it was 0.315; in assay [11], 0.0859; in assay [15], 0.763; in [17] it was -0.112. In addition, the composite z-score was 0.594 in assay [18], 0.911 in assay [19] and -0.0828 in [20]. For the same compound, the z-score in assay [8] is 1.3 (inactive); in assay [12], -0.163 (inactive); in [13] it was -2.81 (inactive); in [14], 30.3 (active); in [16], 1.26 (inactive).
As for `O=C(CS)NCCCCCNC(=O)[C@@H]1C[C@@H]2C(=O)NCC(=O)N2[C@@H]1c1cccc(OCCO)c1`, the composite z-score in assay [1] is 0.312; in [2] it was 0.389; in assay [3] it was -0.12; in assay [4], -0.161; in assay [5] it was -0.067; in assay [6] it was -0.515. Moreover, the composite z-score in [7] is 1.1; in assay [9] it was -0.188; in assay [10], -0.166; in [11], 0.701; in [15] it was 2.92; in assay [17], -0.0823. Besides, the composite z-score in assay [18] was 0.271; in [19] it was 0.328; in assay [20], -0.0466. Further, the z-score is -0.612 (inactive) in assay [8]; -5.72 (inactive) in assay [12]; -0.31 (inactive) in assay [13]; -0.485 (inactive) in assay [14]; 2.71 (inactive) in assay [16].
As for `CCCCCCCCCCC(O)C1C=CC2C(=O)NC(=O)C2N1Nc1ccc(Cl)cc1Cl` (stereo not given), the composite z-score was 0.133 in [1]; -1.22 in assay [2]; -0.0667 in assay [3]; 0.159 in assay [4]; -0.218 in [5]; 1.02 in assay [6]. In addition, the composite z-score is 0.436 in assay [7]; 0.0804 in [9]; -0.0237 in assay [10]; 0.355 in assay [11]; 1.8 in assay [15]; -0.0769 in assay [17]. The composite z-score in assay [18] is -0.729; in [19], 0.102; in assay [20] it was -0.137. Further, the z-score in [8] was 1.32 (inactive); in assay [12], 1.52 (inactive); in [13], -0.451 (inactive); in [14], 0.309 (inactive); in assay [16], -2.39 (inactive).
